From PubChem BioAssay (NCI)
Values joined by “and” are separate entries in the source; they are usually repeats but may differ in a detail not shown here. Identical values can stand only once. Compounds without any hit were thinned out: in the full panel of roughly 79,000, 15% have a hit. Some compounds were tested as several samples or in several runs, with calls that do not always agree. Active and inactive are the calls of the source. Rule as the data show it: active = growth inhibition above about 70%; inactive = the rest.

Experiments:
[1] = NCI Yeast Anticancer Drug Screen. Data for the rad52 strain (AID 147);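 also: 0% = growth of vehicle-treated control cultures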; settings: S. cerevisiae rad52 mutant growth inhibition, stronger effect = higher value
How it was run: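 The repair-mutant yeast strain was incubated with compounds, then growth was read and inhibition derived relative to vehicle.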

[2] = NCI Yeast Anticancer Drug Screen. Data for the wt1 strain (AID 149);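 also: 0% = growth of vehicle-treated wt1 cultures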; settings: S. cerevisiae wt1 strain (SPY 50644) growth inhibition, stronger effect = higher value
How it was run: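 Growth inhibition read against vehicle controls after compound exposure of the wt1 yeast strain.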

[3] = NCI Yeast Anticancer Drug Screen. Data for the rad50EPP+ strain (AID 151);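 also: 0% = growth of vehicle-treated control cultures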; settings: S. cerevisiae rad50 mutant strain, stronger effect = higher value
How it was run: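 Vehicle-normalised growth inhibition; rad50EPP+ yeast strain, altered in DNA damage repair, compound-treated.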

[4] = NCI Yeast Anticancer Drug Screen. Data for the mgt1 strain (AID 153); settings: S. cerevisiae mgt1 mutant growth inhibition, stronger effect = higher value
How it was run: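 Vehicle-normalized growth inhibition is determined in mgt1 yeast, a strain selected for a defined alteration in DNA repair or cell cycle control.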

[5] = NCI Yeast Anticancer Drug Screen. Data for the rad50 strain (AID 155);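 also: 0% = growth of vehicle-only cultures of the same strain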; settings: S. cerevisiae rad50 strain growth inhibition, stronger effect = higher value
How it was run: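 Readout: growth inhibition relative to vehicle-treated cultures. Compound exposure was carried out in a genetically defined yeast strain deficient in DNA damage repair.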

[6] = NCI Yeast Anticancer Drug Screen. Data for the mec2-1 strain (AID 157); settings: S. cerevisiae mec2-1 strain, stronger effect = higher value
How it was run: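 Mutant yeast (mec2-1) grown with compound; growth inhibition relative to vehicle control reported.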

[7] = NCI Yeast Anticancer Drug Screen. Data for the rad14 strain (AID 159);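 also: 0% = growth of vehicle-treated control cultures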; settings: S. cerevisiae rad14 strain growth inhibition, stronger effect = higher value
How it was run: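 Growth inhibition vs vehicle controls; genetically altered yeast strain (DNA damage repair defect) treated with test compounds.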

[8] = NCI Yeast Anticancer Drug Screen. Data for the sgs1 mgt1 strain (AID 161);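 also: 0% = growth of cultures given vehicle only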; settings: S. cerevisiae sgs1 mgt1 strain, stronger effect = higher value
How it was run: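 Yeast cells carrying a defined DNA-repair defect were exposed to test compounds. Growth inhibition was measured relative to vehicle-treated controls.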

[9] = NCI Yeast Anticancer Drug Screen. Data for the CLN2oe strain (AID 163);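 also: 0% = growth of vehicle-only control cultures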; settings: S. cerevisiae CLN2oe strain, stronger effect = higher value
How it was run: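 Compounds are applied to yeast harbouring a defined cell-cycle control change; reduced growth compared with vehicle-treated controls gives the value.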

[10] = NCI Yeast Anticancer Drug Screen. Data for the cln2 rad14 strain (AID 165);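 also: 0% = growth equal to vehicle treated cultures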; settings: S. cerevisiae cln2 rad14 strain, stronger effect = higher value
How it was run: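 Readout is yeast growth inhibition versus vehicle-treated controls, using a strain with cln2 and rad14 alterations exposed to compound.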

[11] = NCI Yeast Anticancer Drug Screen. Data for the bub3 strain (AID 167); settings: S. cerevisiae bub3 mutant strain, stronger effect = higher value
How it was run: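 Readout: yeast growth inhibition, expressed relative to vehicle-only wells. The test organism is a mutant strain from a panel with lesions in DNA repair or checkpoint genes.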

[12] = NCI Yeast Anticancer Drug Screen. Data for the wt2 strain (AID 169);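 also: 0% = growth of vehicle-treated yeast cultures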; settings: S. cerevisiae wt2 strain growth inhibition, stronger effect = higher value
How it was run: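 Against vehicle-treated controls, the growth of yeast exposed to each compound was compared, and the inhibition was recorded.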

[13] = NCI Yeast Anticancer Drug Screen. Data for the mlh1 strain (AID 171);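 also: 0% = growth of vehicle-treated control cultures of the same strain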; settings: S. cerevisiae mlh1 strain growth inhibition, stronger effect = higher value
How it was run: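 Measured: yeast growth. Reference: vehicle-treated controls. Organism: strain with a defined alteration affecting DNA damage repair or cell cycle control, treated with compound.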

[14] = NCI Yeast Anticancer Drug Screen. Data for the sgs1 strain (AID 173);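 also: 0% = growth of vehicle-only control cultures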; settings: S. cerevisiae sgs1 mutant, stronger effect = higher value
How it was run: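 Each compound was added to cultures of the altered yeast strain. Growth was recorded, and inhibition was derived by comparison with vehicle controls.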

[15] = NCI Yeast Anticancer Drug Screen. Data for the mlh1 rad18 strain (AID 175); settings: S. cerevisiae mlh1 rad18 strain growth inhibition, stronger effect = higher value
How it was run: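 Genetically defined yeast (DNA repair-deficient) exposed to compounds; growth inhibition determined relative to vehicle.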

[16] = NCI Yeast Anticancer Drug Screen. Data for the rad18 strain (AID 177); settings: S. cerevisiae rad18 mutant growth inhibition, stronger effect = higher value
How it was run: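 Vehicle-treated cultures served as the baseline for scoring compound-induced growth inhibition in DNA-repair-mutant yeast.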

[17] = at 5.0 µM (retest, dose inferred, filed as 0.5)
[18] = at 50.0 µM (retest, dose inferred, filed as 5.0)

Measured: growth inhibition

Cc1sc2ccc3ccccc3c2[n+]1C
active: [1]; at 100.0 µM 94% | [2]; at 100.0 µM 94% | [4]; at 100.0 µM 79% | [5]; at 50.0 µM 82.6% and 95.2% | [5]; at 100.0 µM 83% | [6]; at 50.0 µM 85.8% and 91.7% | [6]; at 100.0 µM 93% | [7]; at 100.0 µM 85% | [8]; at 50.0 µM 89.2% and 97.3% | [9]; at 100.0 µM 92% | [10]; at 50.0 µM 87.2% and 77.2% | [11]; at 50.0 µM 86.6% and 89.3% | [11]; at 100.0 µM 96% | [12]; at 100.0 µM 94% | [14]; at 100.0 µM 91% | [15]; at 50.0 µM 86.7% and 96.7% | [16]; at 100.0 µM 87%
77% (active) and -4% (inactive): [5]; [18]
inactive: [1]; at 1.2 µM -3% | [1]; at 3.7 µM -14% | [1]; at 11.0 µM -17% | [1]; at 33.0 µM 3% | [2]; at 1.2 µM -21% | [2]; at 3.7 µM -19% | [2]; at 11.0 µM -24% | [2]; at 33.0 µM -8% | [3]; at 1.2 µM -23% | [3]; at 3.7 µM -10% | [3]; at 11.0 µM -40% | [3]; at 33.0 µM -25% | [3]; at 100.0 µM 10% | [4]; at 1.2 µM -9% | [4]; at 3.7 µM -12% | [4]; at 11.0 µM -17% | [4]; at 33.0 µM 13% | [5]; at 1.2 µM 7% | [5]; at 3.7 µM 27% | [5]; [17] 44% and -15% | [5]; at 11.0 µM 12% | [5]; at 33.0 µM 15% | [6]; at 1.2 µM -31% | [6]; at 3.7 µM -36% | [6]; [17] 49% and -26% | [6]; at 11.0 µM -17% | [6]; at 33.0 µM -11% | [6]; [18] 61% and -2% | [7]; at 1.2 µM -34% | [7]; at 3.7 µM -22% | [7]; at 11.0 µM -29% | [7]; at 33.0 µM -28% | [8]; [17] -14% and -11% | [8]; [18] 20% and 4% | [9]; at 1.2 µM -16% | [9]; at 3.7 µM -64% | [9]; at 11.0 µM -39% | [9]; at 33.0 µM -19% | [10]; [17] 47% and -10% | [10]; [18] 32% and 15% | [11]; at 1.2 µM -2% | [11]; at 3.7 µM -15% | [11]; [17] 23% and -18% | [11]; at 11.0 µM -28% | [11]; at 33.0 µM 14% | [11]; [18] 44% and 36% | [12]; at 1.2 µM -11% | [12]; at 3.7 µM 2% | [12]; at 11.0 µM -12% | [12]; at 33.0 µM 8% | [13]; at 1.2 µM -67% | [13]; at 3.7 µM -62% | [13]; at 11.0 µM -70% | [13]; at 33.0 µM -41% | [13]; at 100.0 µM 41% | [14]; at 1.2 µM 3% | [14]; at 3.7 µM 2% | [14]; at 11.0 µM 1% | [14]; at 33.0 µM 19% | [15]; [17] 32% and -17% | [15]; [18] 46% and 8% | [16]; at 1.2 µM 0% | [16]; at 3.7 µM 4% | [16]; at 11.0 µM 2% | [16]; at 33.0 µM -1%

CC12C(=O)OC(=O)C(c3ccccc31)c1ccccc12
inactive: [1]; at 1.2 µM -8% | [1]; at 3.7 µM -2% | [1]; at 11.0 µM -12% | [1]; at 33.0 µM -4% | [1]; at 100.0 µM 3% | [2]; at 1.2 µM 2% | [2]; at 3.7 µM -2% | [2]; at 11.0 µM 4% | [2]; at 33.0 µM 2% | [2]; at 100.0 µM 9% | [3]; at 1.2 µM -11% | [3]; at 3.7 µM -25% | [3]; at 11.0 µM -30% | [3]; at 33.0 µM 19% | [3]; at 100.0 µM 9% | [4]; at 1.2 µM -7% | [4]; at 3.7 µM -9% | [4]; at 11.0 µM -5% | [4]; at 33.0 µM -4% | [4]; at 100.0 µM -6% | [5]; at 1.2 µM -18% | [5]; at 3.7 µM -17% | [5]; [17] 43% | [5]; at 11.0 µM -16% | [5]; at 33.0 µM -16% | [5]; [18] 21% | [5]; at 100.0 µM 20% | [6]; at 1.2 µM -5% | [6]; at 3.7 µM -6% | [6]; [17] 47% | [6]; at 11.0 µM -5% | [6]; at 33.0 µM -5% | [6]; [18] 28% | [6]; at 100.0 µM -2% | [7]; at 1.2 µM -4% | [7]; at 3.7 µM -9% | [7]; at 11.0 µM 0% | [7]; at 33.0 µM 2% | [7]; at 100.0 µM 8% | [8]; [17] 33% | [8]; [18] 21% | [9]; at 1.2 µM -9% | [9]; at 3.7 µM -8% | [9]; at 11.0 µM -10% | [9]; at 33.0 µM -11% | [9]; at 100.0 µM -10% | [10]; [17] 9% | [10]; [18] 5% | [11]; at 1.2 µM -7% | [11]; at 3.7 µM -5% | [11]; [17] 28% | [11]; at 11.0 µM -8% | [11]; at 33.0 µM -5% | [11]; [18] 49% | [11]; at 50.0 µM 68.1% | [11]; at 100.0 µM 2% | [12]; at 1.2 µM -7% | [12]; at 3.7 µM -5% | [12]; at 11.0 µM 11% | [12]; at 33.0 µM 9% | [12]; at 100.0 µM 7% | [14]; at 1.2 µM -12% | [14]; at 3.7 µM -8% | [14]; at 11.0 µM -1% | [14]; at 33.0 µM 2% | [14]; at 100.0 µM 11% | [15]; [17] 58% | [15]; [18] 54% | [16]; at 1.2 µM -8% | [16]; at 3.7 µM -10% | [16]; at 11.0 µM -5% | [16]; at 33.0 µM 0% | [16]; at 100.0 µM -7%
active: [5]; at 50.0 µM 98.3% | [6]; at 50.0 µM 91% | [8]; at 50.0 µM 97.2% | [10]; at 50.0 µM 76.2% | [15]; at 50.0 µM 93.6%
